In the supplement of paper PMC11732987, “Enantioselective OTUD7B fragment discovery through chemoproteomics screening and high-throughput optimisation” (Communications Chemistry, 2025):

Experiments:
Experiment in all cases: log2 ratio of Biotin-Ahx-Ub-VS probe labelling (fragment/DMSO); higher = less target engagement (more negative = stronger competition), active = hit call of the paper (q ≤ 0.05, log2 ratio ≤ -1)
Conditions in all cases: compound concentration: 200 uM; treatment time: 3 h
USP34 = USP34 (UniProt Q70CQ2)
Sequence of USP34 (Q70CQ2 whole entry, the tested form may be a part): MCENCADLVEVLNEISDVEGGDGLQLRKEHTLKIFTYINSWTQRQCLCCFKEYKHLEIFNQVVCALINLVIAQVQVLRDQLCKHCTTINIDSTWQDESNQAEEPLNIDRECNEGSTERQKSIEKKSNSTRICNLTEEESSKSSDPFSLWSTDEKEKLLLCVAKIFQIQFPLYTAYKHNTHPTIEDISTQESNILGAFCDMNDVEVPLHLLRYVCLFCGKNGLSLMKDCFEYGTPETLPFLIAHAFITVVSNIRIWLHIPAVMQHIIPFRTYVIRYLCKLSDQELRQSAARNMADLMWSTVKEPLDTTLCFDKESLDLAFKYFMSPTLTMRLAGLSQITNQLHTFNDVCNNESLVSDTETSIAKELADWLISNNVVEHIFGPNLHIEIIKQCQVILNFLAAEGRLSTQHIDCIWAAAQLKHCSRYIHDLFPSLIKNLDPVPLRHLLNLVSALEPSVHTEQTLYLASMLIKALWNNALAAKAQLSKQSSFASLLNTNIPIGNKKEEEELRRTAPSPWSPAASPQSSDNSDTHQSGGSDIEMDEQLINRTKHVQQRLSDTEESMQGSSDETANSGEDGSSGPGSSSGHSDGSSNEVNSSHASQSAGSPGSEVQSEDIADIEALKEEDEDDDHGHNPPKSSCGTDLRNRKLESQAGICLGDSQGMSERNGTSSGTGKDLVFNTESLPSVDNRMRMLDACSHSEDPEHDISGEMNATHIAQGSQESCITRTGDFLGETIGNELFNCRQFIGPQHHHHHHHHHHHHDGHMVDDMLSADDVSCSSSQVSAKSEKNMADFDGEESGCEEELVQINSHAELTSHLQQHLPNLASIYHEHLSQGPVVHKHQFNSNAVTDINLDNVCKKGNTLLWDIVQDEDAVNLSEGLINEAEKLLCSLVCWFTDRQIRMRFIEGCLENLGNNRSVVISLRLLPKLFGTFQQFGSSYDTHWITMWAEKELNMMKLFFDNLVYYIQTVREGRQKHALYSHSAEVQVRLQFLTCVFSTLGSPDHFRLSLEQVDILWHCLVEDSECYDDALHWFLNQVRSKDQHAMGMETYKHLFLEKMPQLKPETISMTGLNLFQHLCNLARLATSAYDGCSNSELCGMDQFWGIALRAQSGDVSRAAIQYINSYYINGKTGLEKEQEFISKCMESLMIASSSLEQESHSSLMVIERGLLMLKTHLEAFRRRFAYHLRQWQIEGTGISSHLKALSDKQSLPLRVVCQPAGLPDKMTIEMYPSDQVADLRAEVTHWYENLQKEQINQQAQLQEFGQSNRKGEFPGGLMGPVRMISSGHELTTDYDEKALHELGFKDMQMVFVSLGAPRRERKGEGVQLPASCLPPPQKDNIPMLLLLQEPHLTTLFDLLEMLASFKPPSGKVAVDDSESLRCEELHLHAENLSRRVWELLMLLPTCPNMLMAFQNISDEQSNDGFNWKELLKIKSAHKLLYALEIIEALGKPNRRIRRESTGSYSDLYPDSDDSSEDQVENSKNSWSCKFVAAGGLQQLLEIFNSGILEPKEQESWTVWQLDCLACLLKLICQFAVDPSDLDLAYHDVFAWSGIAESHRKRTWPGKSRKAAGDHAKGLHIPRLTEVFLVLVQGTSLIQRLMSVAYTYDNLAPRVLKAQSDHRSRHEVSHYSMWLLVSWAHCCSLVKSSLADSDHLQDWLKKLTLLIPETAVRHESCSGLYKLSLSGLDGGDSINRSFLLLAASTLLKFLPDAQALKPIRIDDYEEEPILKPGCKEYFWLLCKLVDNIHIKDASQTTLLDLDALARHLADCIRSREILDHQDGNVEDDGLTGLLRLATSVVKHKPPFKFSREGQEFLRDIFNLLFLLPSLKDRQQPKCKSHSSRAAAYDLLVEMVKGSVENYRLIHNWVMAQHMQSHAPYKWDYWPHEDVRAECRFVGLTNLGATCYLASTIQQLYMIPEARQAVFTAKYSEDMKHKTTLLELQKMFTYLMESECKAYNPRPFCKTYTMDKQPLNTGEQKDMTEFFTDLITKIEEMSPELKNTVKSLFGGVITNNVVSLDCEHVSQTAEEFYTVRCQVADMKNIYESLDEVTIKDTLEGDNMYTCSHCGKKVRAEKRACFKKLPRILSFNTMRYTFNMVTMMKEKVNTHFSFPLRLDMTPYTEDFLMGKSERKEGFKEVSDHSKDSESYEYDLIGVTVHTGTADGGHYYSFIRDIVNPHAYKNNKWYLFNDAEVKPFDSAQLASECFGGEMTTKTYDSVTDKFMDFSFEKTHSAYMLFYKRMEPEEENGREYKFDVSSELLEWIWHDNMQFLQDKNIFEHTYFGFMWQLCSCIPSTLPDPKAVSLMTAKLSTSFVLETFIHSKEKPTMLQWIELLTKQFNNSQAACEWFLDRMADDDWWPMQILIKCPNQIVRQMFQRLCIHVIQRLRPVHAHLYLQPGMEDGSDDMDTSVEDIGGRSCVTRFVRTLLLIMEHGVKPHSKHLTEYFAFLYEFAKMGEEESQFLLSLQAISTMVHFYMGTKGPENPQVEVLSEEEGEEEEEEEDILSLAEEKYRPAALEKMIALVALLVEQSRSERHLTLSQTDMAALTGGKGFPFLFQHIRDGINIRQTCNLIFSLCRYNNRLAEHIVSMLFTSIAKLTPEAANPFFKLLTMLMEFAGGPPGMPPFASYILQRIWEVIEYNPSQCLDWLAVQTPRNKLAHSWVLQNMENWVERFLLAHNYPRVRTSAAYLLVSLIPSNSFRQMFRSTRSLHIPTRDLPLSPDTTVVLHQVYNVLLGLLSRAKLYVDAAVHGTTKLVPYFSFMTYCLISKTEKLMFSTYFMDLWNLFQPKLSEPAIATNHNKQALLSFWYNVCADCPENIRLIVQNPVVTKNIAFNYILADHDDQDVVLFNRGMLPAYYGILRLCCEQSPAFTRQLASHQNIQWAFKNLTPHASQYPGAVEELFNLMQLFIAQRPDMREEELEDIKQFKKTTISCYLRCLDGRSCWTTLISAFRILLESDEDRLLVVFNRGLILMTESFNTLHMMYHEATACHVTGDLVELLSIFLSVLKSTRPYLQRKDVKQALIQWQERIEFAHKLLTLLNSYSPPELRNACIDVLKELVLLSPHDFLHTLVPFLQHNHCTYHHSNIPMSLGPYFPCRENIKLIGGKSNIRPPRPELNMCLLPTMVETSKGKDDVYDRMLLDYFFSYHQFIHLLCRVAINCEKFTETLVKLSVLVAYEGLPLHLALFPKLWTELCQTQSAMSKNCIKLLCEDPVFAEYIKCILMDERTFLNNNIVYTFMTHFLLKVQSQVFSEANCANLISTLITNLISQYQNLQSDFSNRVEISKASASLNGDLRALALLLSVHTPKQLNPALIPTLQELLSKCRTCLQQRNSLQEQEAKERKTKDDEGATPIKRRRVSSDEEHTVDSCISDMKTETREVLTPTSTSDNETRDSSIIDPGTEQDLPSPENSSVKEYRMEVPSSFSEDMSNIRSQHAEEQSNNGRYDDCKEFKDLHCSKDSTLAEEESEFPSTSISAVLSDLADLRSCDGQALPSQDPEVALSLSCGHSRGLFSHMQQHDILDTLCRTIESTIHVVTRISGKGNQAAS
Outline: (§1)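 Global-median-normalised Spectronaut label-free quantities were compared by unpaired t-test, and values are average log2 ratios of fragment over vehicle. Only proteins with ≥2 unique peptides were used. HEK293T lysate (495 µg per sample) was treated in triplicate with fragment at 200 µM or vehicle for 3 h and then with Biotin-Ahx-Ub-VS at 0.5 µM final for 1 h. Labelled DUBs were then NeutrAvidin-enriched, digested with LysC and trypsin, and run by diaPASEF LC-MS/MS.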

USP36 = biological target: T1, USP36 (UniProt Q9P275)
T1 sequence (whole entry): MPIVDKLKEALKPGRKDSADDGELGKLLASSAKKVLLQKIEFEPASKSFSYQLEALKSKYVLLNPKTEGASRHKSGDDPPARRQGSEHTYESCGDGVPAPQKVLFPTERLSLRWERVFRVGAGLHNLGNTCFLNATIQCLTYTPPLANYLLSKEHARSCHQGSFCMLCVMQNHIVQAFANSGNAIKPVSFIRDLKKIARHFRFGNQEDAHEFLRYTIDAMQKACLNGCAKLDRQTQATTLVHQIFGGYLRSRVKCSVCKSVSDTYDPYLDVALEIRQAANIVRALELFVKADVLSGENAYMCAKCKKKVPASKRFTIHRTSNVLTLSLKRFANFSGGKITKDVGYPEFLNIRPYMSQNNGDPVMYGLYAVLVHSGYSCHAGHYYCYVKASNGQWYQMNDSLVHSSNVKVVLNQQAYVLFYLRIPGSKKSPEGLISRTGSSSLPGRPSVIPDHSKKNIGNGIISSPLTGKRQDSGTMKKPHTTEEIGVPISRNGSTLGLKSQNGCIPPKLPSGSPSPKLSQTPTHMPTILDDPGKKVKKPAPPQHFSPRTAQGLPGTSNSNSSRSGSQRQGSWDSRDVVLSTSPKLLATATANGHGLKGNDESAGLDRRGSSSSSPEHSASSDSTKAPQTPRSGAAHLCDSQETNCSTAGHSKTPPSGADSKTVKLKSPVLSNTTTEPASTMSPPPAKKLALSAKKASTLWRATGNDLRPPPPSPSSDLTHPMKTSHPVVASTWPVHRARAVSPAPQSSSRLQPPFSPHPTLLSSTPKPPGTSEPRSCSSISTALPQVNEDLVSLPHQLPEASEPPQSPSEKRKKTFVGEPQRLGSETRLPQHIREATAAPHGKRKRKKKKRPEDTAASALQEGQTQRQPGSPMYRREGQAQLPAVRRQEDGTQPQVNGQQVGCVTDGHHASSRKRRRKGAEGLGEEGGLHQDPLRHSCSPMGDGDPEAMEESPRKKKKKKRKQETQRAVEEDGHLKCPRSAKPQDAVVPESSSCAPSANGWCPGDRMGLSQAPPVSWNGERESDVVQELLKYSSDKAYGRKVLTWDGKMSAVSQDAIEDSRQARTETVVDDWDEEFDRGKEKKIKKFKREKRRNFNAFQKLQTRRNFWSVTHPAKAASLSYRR
Outline: as §1

USP38 = biological target: T2, USP38 (UniProt Q8NB14)
T2 sequence (whole entry): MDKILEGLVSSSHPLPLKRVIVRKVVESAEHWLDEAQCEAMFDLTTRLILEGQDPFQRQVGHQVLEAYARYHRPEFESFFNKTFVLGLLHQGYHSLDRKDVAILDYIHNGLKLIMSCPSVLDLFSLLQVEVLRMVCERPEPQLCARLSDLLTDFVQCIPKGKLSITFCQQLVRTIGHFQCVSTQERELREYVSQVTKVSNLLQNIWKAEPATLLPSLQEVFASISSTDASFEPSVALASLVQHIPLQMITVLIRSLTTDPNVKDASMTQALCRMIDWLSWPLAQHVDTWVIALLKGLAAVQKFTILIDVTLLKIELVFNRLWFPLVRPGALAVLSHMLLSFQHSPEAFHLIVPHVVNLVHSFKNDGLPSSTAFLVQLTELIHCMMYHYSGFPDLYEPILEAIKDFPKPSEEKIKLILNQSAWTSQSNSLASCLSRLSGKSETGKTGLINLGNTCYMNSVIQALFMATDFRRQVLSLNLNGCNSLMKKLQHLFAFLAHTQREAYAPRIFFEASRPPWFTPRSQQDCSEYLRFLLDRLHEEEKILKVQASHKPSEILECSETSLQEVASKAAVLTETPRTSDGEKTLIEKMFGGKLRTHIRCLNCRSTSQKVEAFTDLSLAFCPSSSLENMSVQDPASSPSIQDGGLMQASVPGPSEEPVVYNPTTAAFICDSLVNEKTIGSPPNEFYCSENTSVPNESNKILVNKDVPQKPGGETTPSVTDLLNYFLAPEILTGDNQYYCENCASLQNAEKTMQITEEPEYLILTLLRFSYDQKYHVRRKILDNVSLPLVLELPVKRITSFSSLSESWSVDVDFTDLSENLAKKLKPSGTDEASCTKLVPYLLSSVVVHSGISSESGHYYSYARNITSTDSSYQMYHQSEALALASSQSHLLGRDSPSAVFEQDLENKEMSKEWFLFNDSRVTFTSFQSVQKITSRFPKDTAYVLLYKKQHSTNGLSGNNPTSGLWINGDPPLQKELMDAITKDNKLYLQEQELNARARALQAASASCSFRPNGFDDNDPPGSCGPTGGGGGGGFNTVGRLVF
Outline: as §1

USP39 = biological target: T3, USP39 (UniProt Q53GS9)
T3 sequence (whole entry): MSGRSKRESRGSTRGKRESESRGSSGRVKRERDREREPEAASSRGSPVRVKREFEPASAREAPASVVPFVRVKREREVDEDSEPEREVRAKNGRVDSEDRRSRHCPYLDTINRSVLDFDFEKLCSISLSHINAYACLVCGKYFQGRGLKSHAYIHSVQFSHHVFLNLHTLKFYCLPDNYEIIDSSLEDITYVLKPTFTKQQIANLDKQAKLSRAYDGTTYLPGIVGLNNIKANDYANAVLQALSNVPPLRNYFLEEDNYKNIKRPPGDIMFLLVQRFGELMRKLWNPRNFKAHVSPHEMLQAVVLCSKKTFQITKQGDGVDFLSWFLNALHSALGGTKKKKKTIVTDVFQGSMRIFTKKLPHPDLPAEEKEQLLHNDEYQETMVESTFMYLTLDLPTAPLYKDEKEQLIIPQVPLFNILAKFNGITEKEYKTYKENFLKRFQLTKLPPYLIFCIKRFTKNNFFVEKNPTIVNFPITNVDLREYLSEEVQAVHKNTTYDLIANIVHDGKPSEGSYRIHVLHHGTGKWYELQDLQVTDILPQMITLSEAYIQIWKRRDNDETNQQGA
Outline: as §1

USP4 = biological target: T4, USP4 (UniProt Q13107)
T4 sequence (whole entry): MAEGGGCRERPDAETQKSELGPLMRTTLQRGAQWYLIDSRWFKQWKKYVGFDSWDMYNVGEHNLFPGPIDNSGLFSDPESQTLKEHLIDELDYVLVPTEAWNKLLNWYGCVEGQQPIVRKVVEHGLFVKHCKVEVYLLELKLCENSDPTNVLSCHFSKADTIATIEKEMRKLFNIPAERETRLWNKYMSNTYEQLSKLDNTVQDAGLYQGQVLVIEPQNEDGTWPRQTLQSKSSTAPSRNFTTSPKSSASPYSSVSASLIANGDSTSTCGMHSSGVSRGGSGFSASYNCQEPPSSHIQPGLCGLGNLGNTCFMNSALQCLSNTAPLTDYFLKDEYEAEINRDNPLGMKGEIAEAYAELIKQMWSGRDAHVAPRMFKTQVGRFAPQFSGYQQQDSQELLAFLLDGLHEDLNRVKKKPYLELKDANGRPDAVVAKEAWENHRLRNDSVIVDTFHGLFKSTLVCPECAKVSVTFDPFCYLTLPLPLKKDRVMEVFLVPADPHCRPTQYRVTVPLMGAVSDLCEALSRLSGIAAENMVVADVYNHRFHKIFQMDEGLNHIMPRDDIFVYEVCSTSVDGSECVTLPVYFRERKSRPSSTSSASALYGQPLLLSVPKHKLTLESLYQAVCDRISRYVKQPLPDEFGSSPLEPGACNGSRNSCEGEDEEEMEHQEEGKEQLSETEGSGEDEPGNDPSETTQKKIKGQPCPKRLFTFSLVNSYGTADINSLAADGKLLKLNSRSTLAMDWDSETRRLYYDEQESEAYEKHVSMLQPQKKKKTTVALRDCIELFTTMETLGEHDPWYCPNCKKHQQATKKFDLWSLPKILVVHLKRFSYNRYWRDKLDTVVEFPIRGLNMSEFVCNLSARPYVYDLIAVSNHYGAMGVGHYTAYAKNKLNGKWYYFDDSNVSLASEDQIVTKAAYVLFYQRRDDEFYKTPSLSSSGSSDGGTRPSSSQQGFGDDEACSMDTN
Outline: as §1

Measured: log2 ratio of Biotin-Ahx-Ub-VS probe labelling

Cc1ccc(N(CCC#N)C(=O)CCl)cc1C
inactive: USP34 -0.0882 | USP36 -0.062 | USP38 -0.15 | USP39 0.18 | USP4 0.0498
